Experimental data: PubChem BioAssay AID1159580 (chemical genetic matrix, 2015)
Hit rate of the full screen: of about 5,500 compounds, about 2,000 (36%) were called active. Not shown: some 18% with an inconclusive outcome. No stated cut-off is given here; in the data, active means normalized growth mostly below about 0.91 (no sharp cut-off); inconclusive means no clear call, values can overlap the other calls; inactive means mostly above about 0.92. The list shows a part of the results.

Experiment: chemical genetic growth profiling, strain panel (AID 1159580);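 further: tested at 20 µM; growth read once vehicle control cultures reached saturation at 30 °C; 1 = growth at the plate median or of vehicle wells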
Conditions: growth OD

Measured: normalized growth

COc1ccc2c(c1)OC[C@@H](Cc1ccc(OC)c(OC)c1)[C@H]2O
active: S. cerevisiae deletion strains, locus YKR001C, strain vps1, stronger effect = lower value 0.84 | S. cerevisiae deletion strains, locus YLR039C, strain RIC1, stronger effect = lower value 0.675 | S. cerevisiae deletion strains, locus YLR262C, strain YPT6 (second series), stronger effect = lower value 0.755
inactive: S. cerevisiae deletion strains, locus YJR066W, strain TOR1, stronger effect = lower value 0.913 | S. cerevisiae deletion strains, locus YKL009W, strain mrt4, stronger effect = lower value 0.954 | S. cerevisiae deletion strains, locus YKL068W, stronger effect = lower value 0.973 | S. cerevisiae deletion strains, locus YKL085W, strain MDH1 (second series), stronger effect = lower value 0.976 | S. cerevisiae deletion strains, locus YKL085W, strain MDH1, stronger effect = lower value 0.976 | S. cerevisiae deletion strains, locus YKL160W, strain elf1, stronger effect = lower value 1.01 | S. cerevisiae deletion strains, locus YKL190W, strain CNB1, stronger effect = lower value 0.997 | S. cerevisiae deletion strains, locus YKR026C, strain gcn3, stronger effect = lower value 1 | S. cerevisiae deletion strains, locus YKR091W, strain srl3, stronger effect = lower value 1 | S. cerevisiae deletion strains, locus YLL001W, strain dnm1, stronger effect = lower value 0.979 | S. cerevisiae deletion strains, locus YLL026W, stronger effect = lower value 0.996 | S. cerevisiae deletion strains, locus YLL041C, strain sdh2, stronger effect = lower value 1 | S. cerevisiae deletion strains, locus YLR027C, strain aat2, stronger effect = lower value 1.01 | S. cerevisiae deletion strains, locus YLR058C, strain SHM2, stronger effect = lower value 1 | S. cerevisiae deletion strains, locus YLR102C, strain apc9, stronger effect = lower value 0.981 | S. cerevisiae deletion strains, locus YLR113W, strain HOG1, stronger effect = lower value 0.871 | S. cerevisiae deletion strains, locus YLR221C, strain rsa3, stronger effect = lower value 1.01 | S. cerevisiae deletion strains, locus YLR258W, strain gsy2, stronger effect = lower value 0.994 | S. cerevisiae deletion strains, locus YLR262C, strain YPT6, stronger effect = lower value 0.641 | S. cerevisiae deletion strains, locus YLR268W, strain sec22, stronger effect = lower value 0.997 | S. cerevisiae deletion strains, locus YLR320W, strain mms22, stronger effect = lower value 1.01 | S. cerevisiae deletion strains, locus YLR330W, strain CHS5, stronger effect = lower value 0.984 | S. cerevisiae deletion strains, locus YLR342W, strain FKS1 (second series), stronger effect = lower value 1.02 | S. cerevisiae deletion strains, locus YLR342W, strain FKS1, stronger effect = lower value 1 | S. cerevisiae deletion strains, locus YLR357W, strain rsc2, stronger effect = lower value 1.01 | S. cerevisiae deletion strains, locus YLR370C, strain arc18, stronger effect = lower value 1 | S. cerevisiae deletion strains, locus YLR371W, strain rom2, stronger effect = lower value 0.96 | S. cerevisiae deletion strains, locus YLR384C, strain iki3, stronger effect = lower value 1.01 | S. cerevisiae deletion strains, locus YLR418C, strain cdc73, stronger effect = lower value 1.04 | S. cerevisiae deletion strains, locus YML016C, strain PPZ1, stronger effect = lower value 1 | S. cerevisiae deletion strains, locus YML032C, strain rad52, stronger effect = lower value 0.975 | S. cerevisiae deletion strains, locus YML120C, strain ndi1, stronger effect = lower value 1 | S. cerevisiae deletion strains, locus YML124C, strain tub3, stronger effect = lower value 0.976 | S. cerevisiae deletion strains, locus YMR058W, strain fet3, stronger effect = lower value 1.02 | S. cerevisiae deletion strains, locus YMR078C, strain ctf18, stronger effect = lower value 0.977 | S. cerevisiae deletion strains, locus YMR125W, strain sto1, stronger effect = lower value 1.01 | S. cerevisiae deletion strains, locus YMR129W, stronger effect = lower value 1.01 | S. cerevisiae deletion strains, locus YMR205C, strain PFK2, stronger effect = lower value 0.966 | S. cerevisiae deletion strains, locus YMR223W, strain ubp8, stronger effect = lower value 0.976 | S. cerevisiae deletion strains, locus YMR231W, strain pep5, stronger effect = lower value 0.981 | S. cerevisiae deletion strains, locus YMR307W, strain GAS1, stronger effect = lower value 1.11 | S. cerevisiae deletion strains, locus YNL067W, strain RPL9B, stronger effect = lower value 1.02 | S. cerevisiae deletion strains, locus YNL071W, strain lat1, stronger effect = lower value 1 | S. cerevisiae deletion strains, locus YNL153C, strain GIM3, stronger effect = lower value 1.03 | S. cerevisiae deletion strains, locus YNL183C, strain NPR1, stronger effect = lower value 0.867 | S. cerevisiae deletion strains, locus YNL209W, strain ssb2, stronger effect = lower value 1.02 | S. cerevisiae deletion strains, locus YNL233W, strain BNI4, stronger effect = lower value 1.02 | S. cerevisiae deletion strains, locus YNL248C, strain rpa49, stronger effect = lower value 1.01 | S. cerevisiae deletion strains, locus YNL250W, strain rad50, stronger effect = lower value 0.962 | S. cerevisiae deletion strains, locus YNL271C, strain bni1, stronger effect = lower value 0.977 | S. cerevisiae deletion strains, locus YNL298W, strain CLA4, stronger effect = lower value 0.991 | S. cerevisiae deletion strains, locus YNL307C, strain MCK1, stronger effect = lower value 0.971 | S. cerevisiae deletion strains, locus YNL322C, strain KRE1 (second series), stronger effect = lower value 0.973 | S. cerevisiae deletion strains, locus YNR049C, strain mso1, stronger effect = lower value 1.01 | S. cerevisiae deletion strains, locus YNR052C, strain pop2, stronger effect = lower value 0.978 | S. cerevisiae deletion strains, locus YOL012C, strain htz1 1.24 | S. cerevisiae deletion strains, locus YOL147C, strain pex11, stronger effect = lower value 0.983 | S. cerevisiae deletion strains, locus YOR001W, strain rrp6, stronger effect = lower value 1.03 | S. cerevisiae deletion strains, locus YOR061W, strain CKA2, stronger effect = lower value 0.999 | S. cerevisiae deletion strains, locus YOR069W, strain VPS5, stronger effect = lower value 0.995 | S. cerevisiae deletion strains, locus YOR070C, strain gyp1, stronger effect = lower value 1 | S. cerevisiae deletion strains, locus YOR080W, strain dia2, stronger effect = lower value 1.01 | S. cerevisiae deletion strains, locus YOR083W, strain WHI5, stronger effect = lower value 0.997 | S. cerevisiae deletion strains, locus YOR106W, strain vam3, stronger effect = lower value 0.99 | S. cerevisiae deletion strains, locus YOR136W, strain idh2, stronger effect = lower value 0.986 | S. cerevisiae deletion strains, locus YOR144C, strain elg1, stronger effect = lower value 0.995 | S. cerevisiae deletion strains, locus YOR184W, strain ser1, stronger effect = lower value 0.964 | S. cerevisiae deletion strains, locus YOR231W, strain MKK1, stronger effect = lower value 0.93 | S. cerevisiae deletion strains, locus YOR265W, strain rbl2, stronger effect = lower value 1.01 | S. cerevisiae deletion strains, locus YOR270C, strain vph1, stronger effect = lower value 1.01 | S. cerevisiae deletion strains, locus YOR290C, strain snf2, stronger effect = lower value 0.987 | S. cerevisiae deletion strains, locus YOR316C, strain cot1, stronger effect = lower value 0.969 | S. cerevisiae deletion strains, locus YPL051W, strain arl3, stronger effect = lower value 0.997 | S. cerevisiae deletion strains, locus YPL078C, strain atp4, stronger effect = lower value 1.02 | S. cerevisiae deletion strains, locus YPL106C, strain sse1, stronger effect = lower value 1.03 | S. cerevisiae deletion strains, locus YPL240C, strain hsp82, stronger effect = lower value 1.01 | S. cerevisiae deletion strains, locus YPL241C, strain CIN2, stronger effect = lower value 1 | S. cerevisiae deletion strains, locus YPL256C, strain CLN2, stronger effect = lower value 0.907 | S. cerevisiae deletion strains, locus YPR119W, strain clb2, stronger effect = lower value 0.974 | S. cerevisiae deletion strains, locus YPR141C, strain kar3, stronger effect = lower value 0.979 | S. cerevisiae deletion strains, locus YPR163C, strain tif3, stronger effect = lower value 0.974 | S. cerevisiae deletion strains, locus YPR167C, strain met16, stronger effect = lower value 0.959 | S. cerevisiae deletion strains, strain wtn01, stronger effect = lower value 0.97 | S. cerevisiae strains, strain wild type, stronger effect = lower value 0.995
